# Biological target: AMP-activated protein kinase, AMPK (Homo sapiens) (UniProt P54646+O43741+P54619+Q9UGJ0+Q9Y478+Q13131+Q9UGI9)
# Test: AMP-dependent Kinase enzyme assay. An in vitro enzyme assay that detects ADP turnover that is directly proportional to AMPK activity. This uses naive AMPK that is activated during the assay with MK-8722
# Assay type: functional
# Design: scale not given: direction of the effect not stated beside the values
# Conditions: 30 µM
row,SMILES,Percent Effect
1,Cn1cccc1CN(C(=O)Cc1cccs1)C1CC1,-4.04%
2,CN(CC(=O)NCC1CCCCC1)S(=O)(=O)c1cccnc1,-4.46%
3,CNC(=O)c1ccc(CN(C(C)C)C(C)C)o1,-7.38%
4,Cc1[nH]nc(CCC(=O)N2CCc3c(nc[nH]c3=O)C2)c1C,4.58%
5,O=C(C1CCCO1)N1CCC(n2cc(-c3ccsc3)nn2)CC1 (centres undefined),4.03%
6,Cc1cc(CN(C)C(C(=O)O)c2cccc(C(F)(F)F)c2)on1 (centres undefined),3.9%
7,CCn1ncnc1C(C)Nc1cc(C2CC2)ncn1 (centres undefined),3.16%
8,Cc1ccccc1SCC(=O)N[C@H]1CC[C@H](n2cnnc2)CC1,1.98%
9,Cc1ccccc1OCCn1cnc2oc(C)c(C(=O)O)c2c1=O,14.5%
10,c1cc(CNCc2ccc(-n3cncn3)nc2)cc(OC2CCCC2)c1,9.46%
11,CCN1CC2(CCN(CC3CCCO3)CC2)OC1=O (centres undefined),-9.49%
12,CN(CCCOc1ccccc1Cl)C(=O)CN1CCCCCC1=O,9.36%
13,CCCc1cc(=O)[nH]c(-n2nc(-c3cccs3)cc2N)n1,-6.1%
14,Cc1cc(C)c(NC(=O)Nc2cnn(CC(O)CN(C)C)c2)c(C)c1 (centres undefined),0.923%
15,Cc1ccc(C2(O)CCN(C(=O)Cn3cc(C)c(=O)[nH]c3=O)CC2)nc1,7.31%
16,CCOCCC(=O)Nc1cccc(Cl)c1COC,-0.185%
17,Cc1noc(C)c1S(=O)(=O)N1CCC(n2cccn2)CC1,-5.45%
18,CCn1cc(C(=O)NCCN2CCCc3ccccc32)c(C)n1,7.97%
19,COCCN(Cc1sccc1C)C(=O)COc1cccnc1,-3.19%
20,Cn1cc(-c2cc(C(=O)N3CCOCC3)c3ccc(F)cc3n2)cn1,18.9%

row,SMILES,Percent Effect
1,CCc1nnc(C(C)N2CCN(CCC(C)(C)C)CC2)o1 (centres undefined),8.59%
2,Cn1cc(NC(=O)N2CCCC2c2cccnc2)ccc1=O (centres undefined),42.2%
3,CC(C)(C(=O)N[C@@H]1CCC[C@@H](O)[C@@H]1O)c1cccc(F)c1,15.9%
4,C[C@@H]1CN(Cc2nc(C(N)=O)no2)CC[C@@]1(O)C1CC1,0.276%
5,CN(C)C(CNC(=O)CCNC(=O)OCC(F)(F)F)c1ccsc1 (centres undefined),3.22%
6,O=C(NC1CC1)c1nc(Cn2c(C(F)F)nc3ccccc32)no1,10.9%
7,CCC1(CC)CC(=O)N(CC(O)c2cccc(F)c2)C1=O (centres undefined),12.2%
8,CCNC(=O)C1CCN(Cc2ccc(C(=O)Nc3cnns3)cc2)C1 (centres undefined),1.07%
9,CN(C)CC1(O)CCCN(C(=O)CCn2cc(Cl)cn2)C1 (centres undefined),4.94%
10,COC(=O)c1ccc(N(C(=O)c2ccncc2)C(C)C)c(C)c1,-1.62%
11,COCCNC(=O)NCc1ccc(-n2ccc(C(F)(F)F)n2)cc1,-8.71%
12,Cc1noc(C)c1C(=O)N[C@@H]1CC[C@@H](Oc2ccccc2)[C@@H]1O,18.4%
13,O=C(C1CCCO1)N1CCC(Cn2cc(C3CCCC3)nn2)CC1 (centres undefined),3.98%
14,c1cn(Cc2ccc(N3CCCN(C4CCCC4)CC3)nc2)cn1,11.7%
15,NC(=O)CCn1ccc(NCc2cc(F)ccc2Br)n1,-0.0146%
16,CCCSCC(=O)NCc1cccc(CN(C)CC)c1,5.85%
17,Cc1cc(C(F)(F)F)nc(CNC(=O)CCn2cccn2)n1,12.2%
18,CC(C)C(=O)Nc1cccc(CNC(=O)CSCc2ccccn2)c1,1.74%
19,O=C(Cc1ccc2c(c1)CCC2)NC1CCN(Cc2ccccc2)CC1,-0.352%
